Results with a measured potency or affinity are listed apart. Calls of active or inactive are those of the source. How the calls were made is not given here.

The assay in a line: cell based cytopathic effect inhibition, veev tc 83 strain, confirmatory screen (AID 624284). Conditions: VEEV TC-83 infected cells; at 25 µM (top of the series). (Damage to the host cells serves as the signal in cytopathic effect assays.)
`CCN1CCN(Cc2nc3ccc(C(=O)N(C)C)cc3c(=O)n2-c2ccccc2)CC1`: the compound was classed as inactive.

`CCN1CCN(Cc2nc3cc([N+](=O)[O-])ccc3c(=O)n2-c2ccccc2)CC1`: the compound was classed as inactive.

`CCN1CCN(Cc2nc3cccc([N+](=O)[O-])c3c(=O)n2-c2ccccc2)CC1`: the compound was called inactive.

Consider `NS(=O)(=O)c1ccc(-n2c(-c3ccccc3)nc3ccc(Br)cc3c2=O)cc1`, for which the compound was called inactive.

For `CCN1CCN(Cc2nc3ccc(C(N)=O)cc3c(=O)n2-c2ccccc2)CC1`, the call was inactive.

`CCN1CCN(Cc2nc3ccc([N+](=O)[O-])cc3c(=O)[nH]2)CC1`: the inhibition was -1%.

`CCN1CCN(Cc2nc3ccc([N+](=O)[O-])cc3c(=O)n2C(C)C)CC1`: the result was inactive.

A word on the inhibition: it is the change of the read-out against control, counted positive when it falls.
